What all share (assay): NCI-60 one-dose screen, 48 h (100 = growth as untreated, 0 = no growth, -100 = all killed)
Conditions in all cases: 10 µM

Assay [1] has as its system SK-MEL-2 melanoma.
Assay [2] deals with EKVX NSCLC.
The test system of assay [3] is SN12C renal.
Assay [4] relates to UO-31 renal.
The test system of assay [5] is ACHN renal.
Assay [6] concerns CAKI-1 renal.
Assay [7] relates to A498 renal.
Assay [8] deals with CCRF-CEM leukemia.
The subject of assay [9] is MOLT-4 leukemia.
In assay [10] the test system is SR leukemia.
Assay [11] relates to RPMI-8226 leukemia.
Assay [12] deals with OVCAR-8 ovarian.
Assay [13] has as its system OVCAR-5 ovarian.
Assay [14] deals with OVCAR-4 ovarian.
Assay [15] concerns SK-OV-3 ovarian.
Assay [16] concerns IGROV1 ovarian.
In assay [17] the test system is OVCAR-3 ovarian.
The subject of assay [18] is HS 578T breast.
Assay [19] has as its system NCI/ADR-RES ovarian.
The test system of assay [20] is TK-10 renal.

The record followed here is PubChem BioAssay (NCI).

The panel holds about 83,000 compounds, 20% with a hit somewhere; the sample as a whole holds those more often.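 Cell lines were cultured in 96-well plates, exposed to a single compound concentration, and assessed for percent growth 48 hours later.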 Values without a mark were called inactive. Activity calls are given as the source filed them. The calls were made as follows: active = growth percent below 10; inactive = the rest.

Regarding `COc1cc(/C=C2\CCCC3C2=Nc2ccccc2NC3c2cc(OC)c(OC)c(OC)c2)cc(OC)c1OC` (stereo unspecified), the growth in [1] is 17.9%; in assay [2], 59.8%; in assay [3] it was -4.27% (active); in [4], 5.57% (active); in [5] it was -23% (active); in assay [6], 6.51% (active). The growth in [7] is -22.4% (active); in assay [8], 4.32% (active); in assay [9] it was 0.606% (active); in assay [10], 2.76% (active); in assay [11], -10.9% (active); in assay [12], 18.7%. Besides, the growth is 16.5% in [13]; 33.5% in assay [14]; 45.4% in assay [15]; -21% (active) in [16]; -7.11% (active) in [17]; 53.2% in [18]. Besides, the growth in [19] is 5.96% (active).

With `Fc1ccc2[nH]cc(-c3nc(-c4ccsc4)cs3)c2c1`, the growth was 87.9% in [1]; 57.1% in assay [2]; 92.5% in assay [3]; 74.4% in assay [4]; 133% in assay [20]; 93.6% in assay [5]. The growth in assay [9] is 78%; in assay [10], 86.2%; in assay [12], 94.4%; in assay [13], 107%; in assay [14] it was 101%; in assay [15], 80.5%. Besides, the growth in assay [16] is 85.7%; in assay [17], 99.8%; in assay [18], 96.8%; in [19], 80.8%.

For `COc1ccc(/C=C2\CCCC3C2=Nc2ccccc2NC3c2ccc(OC)cc2)cc1` (stereo unspecified), the growth is 92% in assay [1]; 87.5% in [2]; 85.5% in assay [3]; 74.1% in assay [4]; 113% in assay [5]; 78.2% in assay [6]. Also, the growth is 77.3% in [7]; 80.4% in assay [8]; 72% in [9]; 53.9% in assay [10]; 25.7% in assay [11]; 85.1% in assay [12]. Moreover, the growth in [13] is 127%; in [14] it was 77.5%; in [15] it was 89.3%; in [16], 96.6%; in assay [17], 86.8%; in [18], 87.6%. For the same compound, the growth in [19] is 86.2%.

As to `COc1nc2c(c(=O)n1C)CN(c1ccccc1)C(=O)C(C)N2` (stereo unspecified), the growth in [1] was 90.8%; in assay [2] it was 96.4%; in assay [3], 92%; in assay [4], 78.7%; in assay [5] it was 93.9%; in [6], 100%. The growth in assay [7] is 115%; in assay [8], 97.2%; in [9], 93.7%; in assay [10], 93.6%; in assay [11], 96%; in [12] it was 93.4%. Further, the growth in assay [13] is 93.2%; in assay [14], 91.9%; in assay [15] it was 107%; in assay [16], 106%; in assay [17] it was 112%; in [18], 105%. For the same compound, the growth in assay [19] is 91%.

`NC1=NC(c2ccc(Cl)cc2)C2=C(N1)/C(=C/c1ccc(Cl)cc1)CCC2` (stereo unspecified): the growth is 94.7% in assay [1]; 93.7% in assay [2]; 84.8% in [3]; 67.8% in assay [4]; 95.6% in [5]; 90.8% in assay [6]. For the same compound, the growth was 54.7% in assay [7]; 72.2% in assay [8]; 64.9% in assay [9]; 20.8% in assay [10]; -12.4% (active) in assay [11]; 41.2% in assay [12]. For the same compound, the growth was 112% in [13]; 76.1% in assay [14]; 80.6% in [15]; 85.2% in assay [16]; 39.1% in [17]; 100% in assay [18]. In addition, the growth in assay [19] is 92.9%.

Take `O=C(CCCCNC(=O)c1nc(-c2ccccc2)n(-c2ccccc2)n1)NO`: the growth in assay [1] was 67.6%; in assay [2], 80.7%; in assay [3], 77.9%; in [4], 86.4%; in [20], 56%; in assay [5] it was 102%. For the same compound, the growth in [9] was 58.1%; in [10], 76%; in assay [12], 51%; in assay [13], 85%; in [14], 90.6%; in assay [15] it was 13.2%. In addition, the growth in assay [16] is 89.2%; in assay [17] it was 70.1%; in assay [18], 60.8%; in assay [19] it was 87.6%.

For `O=S(=O)(O)c1ccc(Cl)cc1`, the growth in assay [1] is 95.9%; in assay [2], 105%; in [3], 100%; in [4], 88.7%; in [20] it was 88.2%; in assay [5], 104%. For the same compound, the growth was 106% in assay [8]; 98.7% in assay [9]; 92.5% in [10]; 102% in assay [11]; 101% in assay [12]; 103% in assay [13]. The growth in assay [14] was 114%; in assay [15] it was 92.6%; in assay [16], 103%; in assay [17] it was 103%; in [18], 101%; in [19], 99%.

Regarding `CN(C)c1ccc(/C=N/NC(=O)c2ccccc2Nc2cccc(C(F)(F)F)c2)cc1`, the growth in assay [1] is 62.3%; in [2] it was 82.2%; in assay [3], 87.6%; in assay [4], 77.2%; in assay [5], 97.4%; in assay [6], 77.7%. Besides, the growth was 1.42% (active) in assay [7]; 53.4% in assay [8]; 76.7% in assay [9]; 85% in [10]; 76.8% in [11]; 99.6% in assay [12]. Besides, the growth in assay [13] is 88.4%; in [14], 76.1%; in [15], 100%; in assay [16] it was 69.1%; in [17], 87.7%; in assay [18], 83.5%. In addition, the growth in assay [19] was 93%.

`O=C(CCl)Nc1ccc(Cc2ccc(NC(=O)CCl)cc2)cc1`: the growth is -20.6% (active) in assay [1]; -3.32% (active) in assay [2]; 31.6% in assay [3]; 54.5% in assay [4]; 83.6% in [20]; -20.1% (active) in assay [5]. Also, the growth in assay [8] was 0.0611% (active); in [9], -4.84% (active); in [10], 5.61% (active); in [11], -32.9% (active); in assay [12], 0.481% (active); in assay [13], 9.56% (active). In addition, the growth in assay [14] is 27%; in assay [15], 61.7%; in assay [16] it was -45.9% (active); in [17], -32.8% (active); in [18], 35.7%; in assay [19] it was 2.83% (active).

In the case of `Cc1c2c(nn1C(=O)c1nn(-c3ccc(Cl)cc3)cc1O)-c1ccccc1CC2`, the growth in assay [1] was 0.774% (active); in [2], 6.22% (active); in assay [3], 29.2%; in [4] it was 10.3%; in assay [5], 16.7%; in [6] it was -25.5% (active). The growth in [7] was 80.5%; in [8] it was -7.92% (active); in assay [9], -1.46% (active); in [10], -39.9% (active); in [11], -35.3% (active); in assay [12], 6.41% (active). Also, the growth in assay [13] was 40.8%; in [14] it was 15.6%; in [15], 13%; in [16], 17.8%; in [17], -3.9% (active); in assay [18], 71.5%. Moreover, in assay [19], the growth is 6% (active).

As to `CSc1nc2c(c(=O)n1C)CN(Cc1ccccc1)C(=O)CN2`, the growth was 86.3% in [1]; 86% in [2]; 97.7% in assay [3]; 78.3% in [4]; 96.4% in assay [5]; 88.6% in [6]. Also, the growth in assay [7] was 92.4%; in [8], 80.7%; in [9] it was 92.5%; in assay [10] it was -9.52% (active); in assay [11], 109%; in assay [12] it was 106%. The growth was 94.4% in assay [13]; 91% in assay [14]; 99% in assay [15]; 97.6% in [16]; 98.6% in assay [17]; 101% in assay [18]. The growth in assay [19] is 85.5%.
